In PubChem BioAssay (Tox21) one finds Potency data, which are given here for eight molecules.

Values without a mark were called inactive. Results filed as inconclusive are left out. Calls of active or inactive are those of the source. Unless noted, the call rests on the fitted dose curve; in most records, active means well fitted curve in the direction sought with a large enough effect in the repeat runs; inconclusive means weak or mixed curves; inactive means no such curve, though single readings can be large; an effect the other way counts as inactive or inconclusive.

The nature of experiment [1]: A CellTox Green Cytotoxicity Assay to monitor cytotoxicity in HepG2 cells - 8 hour (AID 1224890). Further: nearly all actives have a fitted effect of over 45% in size. Further: potency means the concentration at half of the fitted maximal effect. The essentials:
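Real-time, homogeneous cytotoxicity readout: dead-cell DNA staining by CellTox Green in HepG2 monolayers, fluorescence measured at timed intervals up to 40 h of continuous compound exposure.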

Experiment [2] is described as follows: qHTS assay to identify small molecule antagonists of the estrogen receptor alpha (ER-alpha) signaling pathway using the BG1 cell line in the presence of 0.1 nM 17-beta-estradiol - cell viability counter screen (AID 1259241). Further: nearly all actives have a fitted effect of over 40% in size. Put shortly:
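Live-cell protease activity (CellTiter-Fluor fluorescence, 30 min) was read in the same wells after VM7Luc4E2 cells had been exposed to compounds with 0.1 nM 17beta-estradiol for 22 hr at 37C.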

The nature of experiment [3]: qHTS assay to identify small molecule antagonists of the androgen receptor (AR) signaling pathway using the MDA cell line in the presence of 0.5 nM R1881 - cell viability counter screen (AID 1259242). Further: nearly all actives have a fitted effect of over 45% in size. Put shortly:
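Cytotoxicity toward MDA-kb2 cells is measured by CellTiter-Fluor live-cell protease fluorescence after 16 hr compound exposure at 37C in the presence of 0.5 nM R1881 stimulator.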

The target of experiment [4] is Androgen receptor (Homo sapiens) (UniProt P10275). Nature of the experiment: qHTS assay to identify small molecule antagonists of the androgen receptor (AR) signaling pathway using the MDA cell line in the presence of 0.5 nM R1881 (AID 1259243). Further: nearly all actives have a fitted effect of over 50% in size. Further: potency means the concentration at half of the fitted maximal effect. The essentials:
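Steps: seed MDA-kb2 cells, incubate 5 hr at 37C; pin-transfer compounds in DMSO; add R1881 to 0.5 nM final; incubate 16 hr; add ONE-Glo, wait 30 min at room temperature; read luminescence.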

Experiment [5] is described as follows: qHTS assay to identify small molecule HDAC inhibitors (AID 1259364). Further: top concentration of the series differs between compounds; nearly all actives have a fitted effect of over 45% in size. Put shortly: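 Homogeneous cell-based luminescent assay of endogenous class I/II HDAC activity; HCT-116 cells, 2 h compound exposure, 30 min HDAC-Glo development at RT.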
Experiment [6] is described as follows: qHTS assay to identify small molecule HDAC inhibitors - cell viability counter screen (AID 1259365). Further: series mostly up to about 92 µM; nearly all actives have a fitted effect of over 50% in size. Put shortly: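 HCT-116 (wild type), 1,500 cells/well, overnight 37C/5% CO2; compound in DMSO 2hr; CellTiter-Glo 30min RT; luminescence read.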
Background: Quantitative high-throughput screening tests each substance at several concentrations.

Experiment [7] can be described thus: qHTS assay to identify small molecule antagonists of the sonic hedgehog signaling (Shh) pathway - cell viability counter screen (AID 1259367). Further: nearly all actives have a fitted effect of over 55% in size. Put shortly: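 NIH/3T3-derived Gli1-Luc reporter cells (2,000 per well) rested 4 hr at 37 C, then received DMSO compounds plus conditioned medium. After 23 hr of treatment, CellTiter-Fluor was added for 1 hr at 37C and fluorescence read.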

Experiment [8] is described as follows: qHTS assay to identify small molecule agonists of the sonic hedgehog signaling (Shh) pathway (AID 1259368; calls by dose curve;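 further: NIH/3T3-derived 3T3Gli1-Luc cells carrying a stable Gli1-driven firefly luciferase reporter; series mostly up to about 92 µM; nearly all actives have a fitted effect of over 15% in size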). Put shortly: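 Steps: seed 3T3 Gli1-Luc cells, incubate 4 hr at 37 C, pin-transfer compounds in DMSO alongside a positive control, incubate 24 hr, add luciferase detection reagent, wait 30 min at room temperature, read luminescence.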
Experiment [9] in a line: qHTS assay to identify small molecule antagonists of the sonic hedgehog signaling (Shh) pathway (AID 1259369; calls by dose curve; further: nearly all actives have a fitted effect of over 45% in size; further: potency means the concentration at half of the fitted maximal effect). The essentials:
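Inhibition of Shh signalling is measured as reduced Gli1-response-element firefly luciferase output in an NIH/3T3-derived stable reporter clone stimulated with conditioned medium for 24hr.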

The nature of experiment [10]: qHTS assay to identify small molecule agonists of the estrogen receptor beta (ER-beta) signaling pathway - cell viability counter screen (AID 1259380). Further: nearly all actives have a fitted effect of over 30% in size. Further: potency means the concentration at half of the fitted maximal effect. The essentials:
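Same-well viability counter screen. Cells: ER-beta-UAS-bla HEK293T, plated 6 hr before compound, in 2% charcoal-stripped FBS. Compound exposure 16 hr, 37C; viability by CellTiter-Glo luminescence after 30 min at room temperature.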

Experiment [11] deals with Androgen receptor (Homo sapiens) (UniProt P10275). Nature of the experiment: qHTS assay to identify small molecule agonists of the androgen receptor (AR) signaling pathway in the presence of an antagonist (AID 1259381; calls by dose curve; further: nearly all actives have a fitted effect of over 15% in size). The essentials:
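Cells are MDA-kb2 (human breast carcinoma, MMTV-luc, AR/GR responsive). Nilutamide is present at 3.0uM final throughout; compounds are added at 15 concentrations and incubated 16hr at 37C before ONE-Glo luminescence detection.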

A short description of experiment [12]: qHTS assay to identify small molecule antagonists of the estrogen receptor beta (ER-beta) signaling pathway - cell viability counter screen (AID 1259382). Further: nearly all actives have a fitted effect of over 55% in size. Further: potency means the concentration at half of the fitted maximal effect. The essentials:
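Following a 6 hr plating period, HEK293T cells carrying a UAS-driven beta-lactamase reporter under ER-beta control received compounds and 1nM E2 (final). After 16 hr at 37C and 2 hr substrate loading, CellTiter-Glo luminescence indicated viability.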

A short description of experiment [13]: qHTS assay to identify small molecule agonists or antagonists of the thyroid stimulating hormone receptor (TSHR) signaling pathway - wild type cell line counter screen (AID 1259384; calls by dose curve). The essentials: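 Wild-type HEK293 cells were plated 18 h at 37 C/5% CO2, pin-dosed with compound plus Ro20-1724 medium, held 30 min at room temperature, then given cAMP-d2 and anti-cAMP-cryptate; fluorescence was read after 1 h. Fifteen concentrations, triplicate.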

In experiment [14] the target is Estrogen receptor (Homo sapiens) (UniProt P03372). Nature of the experiment: qHTS assay to identify small molecule antagonists of the estrogen receptor alpha (ER-alpha) signaling pathway using the BG1 cell line in the presence of 0.1 nM 17-beta-estradiol (AID 1259244). Further: nearly all actives have a fitted effect of over 50% in size. The essentials:
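After 5 days in hormone-depleted medium (charcoal-stripped serum, no phenol red), VM7Luc4E2 cells were seeded, incubated 24 h, then co-treated with compound and 0.1 nM (final) estradiol for 22 h before luminescence detection.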

Experiment [15] concerns the target Estrogen receptor beta (Homo sapiens) (UniProt Q92731). Nature of the experiment: qHTS assay to identify small molecule agonists of the estrogen receptor beta (ER-beta) signaling pathway (AID 1259377; active means well fitted activation curve with a large enough effect in the signal ratio in the repeat runs, not every such curve was filed as active; the % refers to the signal ratio). Put shortly:
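Beta-lactamase reporter readout: fluorescence of LiveBLAzer B/G FRET substrate after 2 h at room temperature, following 16 h compound treatment of ER-beta-UAS-bla HEK293T cells at 37C in 2% charcoal-stripped FBS medium.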

The target is the same in experiment [16]. The experiment is described as follows: qHTS assay to identify small molecule antagonists of the estrogen receptor beta (ER-beta) signaling pathway (AID 1259378; active means well fitted inhibition curve with a large enough effect in the signal ratio in the repeat runs, not every such curve was filed as active; the % refers to the signal ratio). The essentials:
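ER-beta-UAS-bla HEK293T (GripTite) cells in 2% charcoal-stripped FBS medium were preincubated 6 hr at 37C, dosed with compound, then stimulated with 1 nM E2 (final) for 16 hr; beta-lactamase reporter read by B/G FRET fluorescence after 2 hr substrate loading.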

The nature of experiment [17]: qHTS assay to identify small molecule agonists of the androgen receptor (AR) signaling pathway in the presence of an antagonist - cell viability counter screen (AID 1259379).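 Further: MDA-kb2 human breast cancer cells carrying an MMTV luciferase reporter; series mostly up to about 92 µM; nearly all actives have a fitted effect of over 25% in size.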 The essentials: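 Fluorescence from CellTiter-Fluor, added after 15 hr and read 1 hr later, gave cell viability. Cells were MDA-kb2 exposed to compounds (15 concentrations) in the presence of 3.0uM nilutamide at 37C, 0% CO2.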

In experiment [18] the target is Estrogen receptor (Homo sapiens) (UniProt P03372). The experiment is described as follows: qHTS assay to identify small molecule agonists of the estrogen receptor alpha (ER-alpha) signaling pathway in the presence of an antagonist (AID 1259383; calls by dose curve; further: top concentration of the series differs between compounds; nearly all actives have a fitted effect of over 15% in size). The essentials:
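Cells are hormone-deprived for 5 days (charcoal-stripped FBS, no phenol red), plated for 24hr, spiked with 10.0nM ICI-182,780, then dosed at 15 concentrations. After 22hr at 37C, ONE-Glo luminescence reports ERE-luciferase activity.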

The nature of experiment [19]: qHTS assay to identify small molecule phospholipidosis (PLD) inducers (AID 1259344; active means well fitted curve in the direction sought with a large enough effect; an effect the other way counts as inactive or inconclusive; further: potency means the concentration at half of the fitted maximal effect). Put shortly:
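HepG2 cells on collagen I, attached 4 h at 37 C, were co-treated with compound and LipidTOX Red dye for 24 h at 37 C, then fixed with paraformaldehyde plus Hoechst 33342 and imaged by high-content microscopy for phospholipid accumulation.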

Experiment [20] can be described thus: qHTS assay to identify small molecule agonists of the sonic hedgehog signaling (Shh) pathway - cell viability counter screen (AID 1259366). Further: nearly all actives have a fitted effect of over 50% in size. Put shortly: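 CellTiter-Fluor fluorescence read-out, 1 hr at 37C, added after 23hr compound exposure. Cells: 3T3 Gli1-Luc, an NIH/3T3 clone with stably integrated Gli1-Luc reporter, plated 4hr before compound.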

Estrogen receptor beta (Homo sapiens), sequence (Q92731 whole entry, looked up): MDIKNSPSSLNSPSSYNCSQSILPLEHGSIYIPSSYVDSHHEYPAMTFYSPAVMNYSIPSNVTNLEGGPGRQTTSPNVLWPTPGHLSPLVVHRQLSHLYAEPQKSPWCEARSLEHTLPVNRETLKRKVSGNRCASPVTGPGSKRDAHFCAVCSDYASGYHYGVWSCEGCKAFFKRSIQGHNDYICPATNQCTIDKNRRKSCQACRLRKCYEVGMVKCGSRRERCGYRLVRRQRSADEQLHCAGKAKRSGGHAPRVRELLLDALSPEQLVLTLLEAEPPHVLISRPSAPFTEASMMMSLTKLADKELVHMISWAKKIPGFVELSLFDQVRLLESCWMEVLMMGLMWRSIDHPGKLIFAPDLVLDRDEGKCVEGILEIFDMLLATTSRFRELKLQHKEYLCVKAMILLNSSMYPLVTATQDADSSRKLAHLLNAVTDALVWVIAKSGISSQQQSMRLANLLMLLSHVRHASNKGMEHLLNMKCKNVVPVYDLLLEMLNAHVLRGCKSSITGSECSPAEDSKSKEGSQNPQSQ
Androgen receptor (Homo sapiens), sequence (P10275 whole entry, looked up): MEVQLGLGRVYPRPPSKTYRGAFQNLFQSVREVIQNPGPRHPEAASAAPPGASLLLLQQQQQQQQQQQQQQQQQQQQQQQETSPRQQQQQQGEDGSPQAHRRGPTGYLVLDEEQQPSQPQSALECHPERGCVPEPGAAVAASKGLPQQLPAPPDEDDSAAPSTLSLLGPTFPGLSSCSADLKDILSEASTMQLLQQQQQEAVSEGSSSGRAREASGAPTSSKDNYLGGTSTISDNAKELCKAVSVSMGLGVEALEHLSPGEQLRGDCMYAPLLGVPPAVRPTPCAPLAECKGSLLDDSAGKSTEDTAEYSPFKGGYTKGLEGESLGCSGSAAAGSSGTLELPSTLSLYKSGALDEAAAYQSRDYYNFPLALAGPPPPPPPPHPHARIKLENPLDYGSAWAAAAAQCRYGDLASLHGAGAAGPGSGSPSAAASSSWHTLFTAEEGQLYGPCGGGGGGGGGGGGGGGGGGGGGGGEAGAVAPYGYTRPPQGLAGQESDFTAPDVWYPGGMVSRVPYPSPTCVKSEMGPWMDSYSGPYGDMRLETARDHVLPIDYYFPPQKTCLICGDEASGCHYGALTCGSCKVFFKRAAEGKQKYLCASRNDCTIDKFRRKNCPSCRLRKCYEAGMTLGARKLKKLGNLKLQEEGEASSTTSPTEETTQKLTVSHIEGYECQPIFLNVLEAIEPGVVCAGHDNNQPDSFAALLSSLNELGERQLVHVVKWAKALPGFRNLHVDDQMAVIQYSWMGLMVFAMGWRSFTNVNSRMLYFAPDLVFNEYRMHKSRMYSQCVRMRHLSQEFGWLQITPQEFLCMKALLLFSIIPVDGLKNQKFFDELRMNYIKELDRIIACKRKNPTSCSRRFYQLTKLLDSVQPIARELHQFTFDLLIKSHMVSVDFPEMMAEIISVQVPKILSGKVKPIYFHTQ
Estrogen receptor (Homo sapiens), sequence (P03372 whole entry, looked up): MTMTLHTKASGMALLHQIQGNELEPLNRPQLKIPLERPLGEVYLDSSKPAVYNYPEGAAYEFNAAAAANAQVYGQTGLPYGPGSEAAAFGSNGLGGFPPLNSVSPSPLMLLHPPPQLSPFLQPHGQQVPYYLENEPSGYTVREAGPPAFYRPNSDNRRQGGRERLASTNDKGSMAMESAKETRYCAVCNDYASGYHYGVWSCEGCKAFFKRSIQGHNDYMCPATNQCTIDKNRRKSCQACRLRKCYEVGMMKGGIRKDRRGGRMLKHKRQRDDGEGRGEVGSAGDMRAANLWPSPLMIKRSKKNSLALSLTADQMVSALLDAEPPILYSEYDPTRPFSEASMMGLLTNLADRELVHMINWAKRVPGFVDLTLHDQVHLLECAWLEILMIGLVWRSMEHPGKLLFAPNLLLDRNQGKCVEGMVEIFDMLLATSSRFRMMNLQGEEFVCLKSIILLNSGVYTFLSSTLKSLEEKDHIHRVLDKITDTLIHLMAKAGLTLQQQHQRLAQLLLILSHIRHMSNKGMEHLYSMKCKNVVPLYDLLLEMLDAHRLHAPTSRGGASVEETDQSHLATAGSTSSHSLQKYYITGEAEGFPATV

As for `CNS(=O)(=O)c1cc(C(=O)N2CCC(CCN3C4CCC3CC(n3c(C)nc5ccccc53)C4)(c3cccc(F)c3)CC2)c(Cl)cc1F` (stereo not given), the Potency result in [1], in [2], in experiment [3], in experiment [5], in experiment [6] and in experiment [7] was “inactive” throughout. Further, the Potency entry in [8], in [11] and in experiment [13] was “inactive” throughout. Further, the Potency is 24.3 µM (active) in experiment [4], 15.4 µM (active) in experiment [9], 5.45 µM (active) in experiment [10] and 7.7 µM (active) in [12].
For the molecule `CCC(C)(C)C(=O)O`, the Potency result in experiment [1], in experiment [2], in experiment [3], in experiment [4], in experiment [14] and in [6] was “inactive” each time. Besides, the Potency result in experiment [7], in experiment [8], in [9], in [15], in experiment [16] and in [17] was “inactive” throughout. The Potency entry in experiment [10], in experiment [11], in experiment [12], in experiment [18] and in experiment [13] was “inactive” in each case.
Take `CN=C(N)NC(=O)Nc1c(C)cccc1C`: the Potency entry in experiment [1], in [2], in experiment [3], in experiment [14], in experiment [19] and in experiment [5] was “inactive” each time. In addition, the Potency entry in experiment [6], in experiment [20], in experiment [7], in experiment [8], in experiment [9] and in [17] was “inactive” in each case. For the same molecule, the Potency result in experiment [10], in experiment [12], in experiment [18] and in experiment [13] was “inactive” in each case.
On to `CC(CCc1ccc(O)cc1)NCCc1ccc(O)c(O)c1` (stereo not given), for which the Potency entry in experiment [1], in experiment [2], in [3], in experiment [14], in experiment [19] and in experiment [5] was “inactive” each time. Besides, the Potency entry in experiment [6], in [20], in experiment [7], in experiment [8], in experiment [9] and in experiment [17] was “inactive” throughout. The Potency result in [10], in [12] and in experiment [18] was “inactive” in each case.
In the case of `COc1cc(C(C)=O)ccc1OCCCN1CCC(c2noc3cc(F)ccc23)CC1`, the Potency entry in experiment [1], in [2], in experiment [3], in experiment [14], in experiment [5] and in experiment [6] was “inactive” each time. The Potency entry in experiment [20], in experiment [7], in experiment [8], in [17], in experiment [12] and in experiment [18] was “inactive” in each case. The Potency in experiment [19] was 1 µM (active).
For `CC(C)c1ccc(C#N)cc1`, the Potency result in experiment [1], in experiment [2], in experiment [3], in [14], in [5] and in experiment [6] was “inactive” each time. The Potency result in [20], in experiment [7], in experiment [8], in [9], in experiment [15] and in experiment [16] was “inactive” in each case. Moreover, the Potency entry in experiment [17], in experiment [10], in experiment [12], in experiment [18] and in [13] was “inactive” in each case.
For `O=C(c1ccccc1)C1CCC1`, the Potency in experiment [1] is 38.9 µM (active). For the same molecule, the Potency entry in experiment [2], in experiment [3], in experiment [14], in experiment [5], in [6] and in [20] was “inactive” each time. In addition, the Potency result in [7], in [8], in experiment [9], in [15], in experiment [16] and in experiment [17] was “inactive” each time. Further, the Potency entry in experiment [10], in experiment [12], in experiment [18] and in experiment [13] was “inactive” throughout.
Turning to `NC(=O)CCCCC(N)=O`, the Potency result in [1], in [2], in [3], in experiment [14], in experiment [5] and in experiment [6] was “inactive” in each case. For the same molecule, the Potency entry in experiment [20], in experiment [7], in [8], in [9], in experiment [15] and in experiment [16] was “inactive” in each case. Besides, the Potency entry in [17], in experiment [10], in experiment [12], in experiment [18] and in [13] was “inactive” each time.
